This note sets out measurements from PubChem BioAssay AID651692 (Broad Institute, 2012).

Potency and affinity values are given separately. Activity calls are given as the source filed them.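 How the source made its calls: active means fitted half-maximal concentration for loss of cell signal no higher than twice the top valid tested concentration; inconclusive means flat curve at 30 to 70% inhibition, or poor fit; inactive means flat within 30%, signal rise, or potency above limit.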

A short description of the assay: MDA-MB-231 cell growth inhibition, dose response, cytotoxicity control for RAD54 inhibitor project, CellTiter-Glo luminescence, cherry-pick (AID 651692).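 Further: 0% = median of sample compound wells and -100% = staurosporine control wells; more negative values mean stronger loss of viable cell signal.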 The following applies: MDA-MB-231 viability, 24 h; series mostly up to 26 µM; activity change, negative = growth inhibition: at the top concentration.
`Nc1ccnn1C1CCNCC1`: the “activity change, negative = growth inhibition” value is 2.95% (inactive).
Take `COc1ccc2c(c1)[nH]c1c(C)nccc12`: the “activity change, negative = growth inhibition” value was -8.19% (inactive).
Under `CN1CCN(c2cc(N3CCNCC3)ccc2[N+](=O)[O-])CC1` stands 5.42% (inactive).
On to `Nc1ccc(C2(c3ccc(N)cc3)CN3CCC2CC3)cc1`, for which the “activity change, negative = growth inhibition” value was 3.5% (inactive).
With `O=C(NC1CN2CCC1CC2)c1cc(Cl)c([N+](=O)[O-])c2nc[nH]c12` (stereo not drawn), the “activity change, negative = growth inhibition” value is -4.87% (inactive).
Next, `CCN1CCN(c2ccc(N)c(C)c2)CC1`: 0.217% (inactive); `CN1CCC(N(C)c2nc(-c3ccccc3)nc3ccccc23)CC1`: -4.35% (inactive); `CN1CCN(c2ccc(N)cc2)CC1`: -5.01% (inactive).
Under `Cc1nccc2c1[nH]c1ccccc12` stands 0.422% (inactive); under `CC(Cc1ccccc1)NCC(=O)Nc1cc(N(C)C)nc2ccccc12` (stereo not drawn), 1.39% (inactive); under `CCNCCNc1ccc([N+](=O)[O-])c2cccnc12`, -2.9% (inactive).
As for `Cc1ccc(-c2nc(N(C)C3CCN(C)CC3)c3ccccc3n2)cc1`, the “activity change, negative = growth inhibition” value was -10.9% (inactive).
As to `Nc1ccc(CCN2CCCC2)cc1`, the “activity change, negative = growth inhibition” value was 3.15% (inactive).
